Results filed as inconclusive are left out. Activity calls are given as the source filed them. Calls follow the shape of the dose curve; as a rule, active = well fitted cell-killing curve with a large enough effect in the repeat runs; inconclusive = weak or mixed curves, or effect the other way; inactive = no such curve, though single readings can be large or run the other way.
% is scaled to controls: 0 for no effect and ±100 for the full control effect.

The assay in a line: qHTS assay to identify small molecule agonists of the farnesoid-X-receptor (FXR) signaling pathway - cell viability counter screen (AID 743218). Also: nearly all actives have a fitted effect of over 45% in size. The note with it: FXR-bla HEK293T viability, CellTiter-Glo luminescence, 16 h; series mostly up to 62.6 µM. Summed up:
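In GeneBLAzer FXR-UAS-bla HEK 293T cells, compounds act for 16 h at 37 C. Cell viability is then scored in the reporter wells by CellTiter-Glo, 30 min at RT, luminescence.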
As to `CCCCCCCCCCCBr`, the result was inactive.
Still for that read-out and setting: next, `O=C(O)P(=O)(O)O`: “inactive”; `CCCCCCCCCCCCCCCC/C=C/C1CC(=O)OC1=O` (stereo unspecified): “inactive”.
As to `COC(=O)c1cc(Cl)c(NC(C)=O)cc1OC`, the outcome was inactive.
On the same count and under the same terms, next, `CCN(CC)CC(=O)Oc1ccc(NC(C)=O)cc1`: “inactive”; `O=P(O)(O)C(O)(Cc1cccnc1)P(=O)(O)O`: “inactive”.
Regarding `C/C(=N\O)c1ccc(OCC(=O)N2CCCCC2)cc1`, the call was inactive.
The same measure, in the same setting: next, `C=C(C)C(=O)OCCOC1CC2CC1C1C=CCC21` (stereo unspecified): “inactive”; `O=C(CCBr)N1CCN(C(=O)CCBr)CC1`: “inactive”; `CCCCCCCCC1CO1` (stereo unspecified): “inactive”.
As for `O=C(O)CCC(=O)Nc1ccc(S(=O)(=O)Nc2nccs2)cc1`, the call was inactive.
On the same count and under the same terms, the entry for `C/C=C(\C)C=O` is “inactive”.
On the same count and under the same terms, next, `CCOCCOCCOC(C)=O`: “inactive”; `CN1CCN(C(=O)C2CCCCC2)CC1`: “inactive”; `CCN(CC)CC`: “inactive”.
On to `CCN1CCN(C(=O)N[C@@H](C(=O)N[C@@H]2C(=O)N3[C@@H]2SC(C)(C)[C@H]3C(=O)O)c2ccccc2)C(=O)C1=O`, for which the outcome was inactive.
Same read-out and setting: the entry for `CCCCC(O)/C=C(C)/C=C/C=C/C(=O)N1CCCC1=O` (stereo unspecified) is “inactive”; for `CCCCCCCCCCCCCCCC(=O)OC` it is “inactive”; for `COC(=O)c1ccc(C(=O)O)cc1` it is “inactive”.
On the same count and under the same terms, the entry for `Cc1cc(C)c(C)c(C)c1` is “inactive”; for `CC1(C)C(=O)C(C)(C)C1=O` it is “inactive”.
Still for that read-out and setting: the entry for `CC(C)(C)OC(=O)c1ccccc1C(=O)O` is “inactive”.
On to `CC(=O)c1ccc(O)c(C(N)=O)c1`, for which the compound was classed as inactive.
The same measure, in the same setting: the entry for `Cc1ccccc1C#N` is “inactive”.
The same measure, in the same setting: next, `O=C(O)Cc1c(Cl)ccc(Cl)c1Cl`: “inactive”; `C[C@H]1COc2c(C3(N)CC3)c(F)cc3c(=O)c(C(=O)O)cn1c23`: “inactive”.
As for `Cc1ccccc1OCC(=O)O`, the result was inactive.
With `C[C@@H]1CC[C@@]2(OC1)O[C@H]1C[C@H]3[C@@H]4CC[C@H]5C[C@@H](O)CC[C@]5(C)[C@H]4CC(=O)[C@]3(C)[C@H]1[C@@H]2C`, the viability change, negative = cytotoxic was 12.5% [at 5.95 µM] (inactive).
Take `O=C(O)/C=C(\CC(=O)O)C(=O)O`: the result was inactive.
The same measure, in the same setting: the entry for `CC(C)C(=O)Nc1cccc(C2CN3CCSC3=N2)c1` (stereo unspecified) is “inactive”; for `COC(=O)c1ccc(NC(C)=O)cc1OC` it is “inactive”.
For the compound `CN(C)c1cc(NC(=O)CNC(C)(C)C)c(O)c2c1C[C@H]1C[C@H]3[C@H](N(C)C)C(=O)C(C(N)=O)=C(O)[C@@]3(O)C(=O)C1=C2O`, the outcome was inactive.
Turning to `OCCC(F)(F)C(F)(F)C(F)(F)C(F)(F)C(F)(F)C(F)(F)F`, the outcome was inactive.
For the compound `CCCCc1ccc(Cl)cc1`, the result was inactive.
On the same count and under the same terms, the entry for `CC(=O)SC[C@@H](C)C(=O)N1CCC[C@H]1C(=O)N[C@@H](Cc1ccccc1)C(=O)O` is “inactive”.
Turning to `CC1(C)CC(N)CC(C)(C)N1`, the call was inactive.

Source of the values: PubChem BioAssay (Tox21).
